Source: PubChem BioAssay AID1851 (National Center for Advancing Translational Sciences (NCATS), 2009)
In all, about 16,000 compounds went through this assay and about 5,700 (36%) were called active. Not shown: some 24% with an inconclusive outcome. Calls follow the shape of the dose curve; as a rule, active = well fitted curve in the direction sought with a large enough effect; inconclusive = small, poorly fitted or top-dose-only effect, or effect the other way; inactive = no such curve, though single readings can be large or run the other way. This is one part of the list.

Each compound was assayed against Cytochrome P450 1A2 (Homo sapiens) (UniProt P05177) (assay: Cytochrome panel assay with activity outcomes). Conditions: recombinant CYP, pro-luciferin dealkylation, luminescence, p450-cyp1a2; series mostly up to 57.1 µM.
Cytochrome P450 1A2 (Homo sapiens), sequence (P05177 whole entry, looked up): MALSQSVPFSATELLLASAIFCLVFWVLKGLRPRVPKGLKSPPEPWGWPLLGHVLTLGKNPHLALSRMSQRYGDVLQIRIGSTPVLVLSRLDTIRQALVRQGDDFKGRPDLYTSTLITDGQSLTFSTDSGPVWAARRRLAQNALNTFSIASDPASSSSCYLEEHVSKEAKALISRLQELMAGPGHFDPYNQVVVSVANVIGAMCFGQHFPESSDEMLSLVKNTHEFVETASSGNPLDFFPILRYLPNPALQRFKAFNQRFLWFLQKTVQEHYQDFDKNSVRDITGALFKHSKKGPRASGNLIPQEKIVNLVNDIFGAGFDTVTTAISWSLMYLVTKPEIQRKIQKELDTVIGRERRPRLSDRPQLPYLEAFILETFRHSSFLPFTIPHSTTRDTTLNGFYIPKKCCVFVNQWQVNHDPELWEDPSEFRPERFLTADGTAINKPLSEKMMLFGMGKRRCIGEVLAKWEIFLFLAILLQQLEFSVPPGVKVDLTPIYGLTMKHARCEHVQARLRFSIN
With `CCOC(=O)CSc1nc2ccccc2c(=O)n1CC1CCC(C(=O)NCc2ccco2)CC1` (centres undefined) the AC50 was “inactive”.
For `Cc1ccc(NC(=O)c2sc3ccccc3c2Cl)nc1`, the AC50 was 2.51 µM (active).
`Cc1n[nH]c(=S)n1/N=C/c1ccccc1OCc1ccc(Cl)cc1` was tested, and the AC50 was 1.58 µM (active).
In the case of `Cc1noc(C)c1-c1nccc(N2CCOCC2)n1`, the AC50 is reported as 0.631 µM (active).
`O=C(O)C1=CCNCC1` was tested, and the AC50 was “inactive”.
With `CC(=O)c1ccc(NC(=O)C2(c3ccccc3)CCOCC2)cc1` the AC50 was “inactive”.
In the case of `Cc1csc(NC(=O)CNS(=O)(=O)c2cccs2)n1`, the AC50 is reported as 12.6 µM (active).
For `C/C(=N\Nc1nnc(-c2ccccc2)c(-c2ccccc2)n1)c1cccc([N+](=O)[O-])c1`, the AC50 was 3.55 µM (active).
In the case of `CC[N+](C)(C)c1cccc(O)c1`, the AC50 is reported as “inactive”.
For `CC1=C(C(=O)Nc2ccccc2)C(c2ccco2)NC(=S)N1` (centres undefined), the AC50 was “inactive”.
With `COc1ccccc1CN1CCCC2(CCN(C(=O)c3csnn3)CC2)C1` the AC50 was “inactive”.
With `COC(=O)c1ccc(Oc2cc(C)nc(-n3nc(C)cc3C)n2)cc1` the AC50 was 8.91 µM (active).
In the case of `CNc1cc(NS(=O)(=O)c2ccc(N)cc2)nc(NC)n1`, the AC50 is reported as “inactive”.
In the case of `O=C(CCNS(=O)(=O)c1cccs1)N1CCCCCC1`, the AC50 is reported as “inactive”.
`O=C(O)/C(=C/c1c(C(=O)O)[nH]c2cc(Cl)cc(Cl)c12)c1ccccc1` was tested, and the AC50 was 12.6 µM (active).
`COc1ccc(NC(C)=O)cc1NC(=O)CN1CCN(C2c3ccccc3-c3ccccc32)CC1` was tested, and the AC50 was 28.2 µM (active).
With `CC(=O)NN1C(=O)c2ccc(Oc3cccc([N+](=O)[O-])c3)cc2C1=O` the AC50 was “inactive”.
For `O=C(CSc1nc2ccccc2o1)Nc1nc2ccccc2s1`, the AC50 was 3.16 µM (active).
`Cc1noc(C)c1-c1ccc2ncnc(NCCN3CCOCC3)c2c1` was tested, and the AC50 was 15.8 µM (active).
In the case of `Cn1c(SC2CCCCC2=O)nnc1-c1ccncc1` (centres undefined), the AC50 is reported as “inactive”.
With `N=c1n(-c2ccccc2)c(O)cc(=O)n1-c1ccccc1` the AC50 was “inactive”.
For `Cc1ccc(S(N)(=O)=O)cc1NC(=O)/C=C/c1cccs1`, the AC50 was 12.6 µM (active).
For `COc1ccc(-n2c(-c3ccccc3)nc(=S)c3c2CCCC3)cc1`, the AC50 was “inactive”.
In the case of `CCOC(=O)/C(C#N)=C\N(C)C`, the AC50 is reported as “inactive”.
`COc1cccc(/C=N/NC(=O)c2cc(-c3cccn3C)n[nH]2)c1` was tested, and the AC50 was 6.31 µM (active).
`C=CC[N+]1(CC#CCOC(c2ccccc2)c2ccccc2)CCOCC1` was tested, and the AC50 was “inactive”.
For `CC1=CC(C)(C)NC(=S)N1c1cccc(C)c1`, the AC50 was “inactive”.
In the case of `Cc1ccc(C)c(NC(=O)C2C3CCCC2C3c2ccccc2)c1` (centres undefined), the AC50 is reported as “inactive”.
`Cc1ccc(-c2cc(C(F)F)n3ncc(C(=O)Nc4c(C)nn(Cc5c(Cl)cccc5Cl)c4C)c3n2)cc1` was tested, and the AC50 was “inactive”.
